In all, about 190,000 compounds went through this assay and about 130 (0.068%) were called active. The sample holds actives, similar compounds and a random draw of the others, so the mix is not that of the screen. Values without a mark were called inactive. Cut-off read from the data, not from the text of the source: active = inhibition above about 40%; inactive = the rest.

Chain of ATP-dependent translocase ABCB1 (Homo sapiens) (P08183 whole entry, looked up): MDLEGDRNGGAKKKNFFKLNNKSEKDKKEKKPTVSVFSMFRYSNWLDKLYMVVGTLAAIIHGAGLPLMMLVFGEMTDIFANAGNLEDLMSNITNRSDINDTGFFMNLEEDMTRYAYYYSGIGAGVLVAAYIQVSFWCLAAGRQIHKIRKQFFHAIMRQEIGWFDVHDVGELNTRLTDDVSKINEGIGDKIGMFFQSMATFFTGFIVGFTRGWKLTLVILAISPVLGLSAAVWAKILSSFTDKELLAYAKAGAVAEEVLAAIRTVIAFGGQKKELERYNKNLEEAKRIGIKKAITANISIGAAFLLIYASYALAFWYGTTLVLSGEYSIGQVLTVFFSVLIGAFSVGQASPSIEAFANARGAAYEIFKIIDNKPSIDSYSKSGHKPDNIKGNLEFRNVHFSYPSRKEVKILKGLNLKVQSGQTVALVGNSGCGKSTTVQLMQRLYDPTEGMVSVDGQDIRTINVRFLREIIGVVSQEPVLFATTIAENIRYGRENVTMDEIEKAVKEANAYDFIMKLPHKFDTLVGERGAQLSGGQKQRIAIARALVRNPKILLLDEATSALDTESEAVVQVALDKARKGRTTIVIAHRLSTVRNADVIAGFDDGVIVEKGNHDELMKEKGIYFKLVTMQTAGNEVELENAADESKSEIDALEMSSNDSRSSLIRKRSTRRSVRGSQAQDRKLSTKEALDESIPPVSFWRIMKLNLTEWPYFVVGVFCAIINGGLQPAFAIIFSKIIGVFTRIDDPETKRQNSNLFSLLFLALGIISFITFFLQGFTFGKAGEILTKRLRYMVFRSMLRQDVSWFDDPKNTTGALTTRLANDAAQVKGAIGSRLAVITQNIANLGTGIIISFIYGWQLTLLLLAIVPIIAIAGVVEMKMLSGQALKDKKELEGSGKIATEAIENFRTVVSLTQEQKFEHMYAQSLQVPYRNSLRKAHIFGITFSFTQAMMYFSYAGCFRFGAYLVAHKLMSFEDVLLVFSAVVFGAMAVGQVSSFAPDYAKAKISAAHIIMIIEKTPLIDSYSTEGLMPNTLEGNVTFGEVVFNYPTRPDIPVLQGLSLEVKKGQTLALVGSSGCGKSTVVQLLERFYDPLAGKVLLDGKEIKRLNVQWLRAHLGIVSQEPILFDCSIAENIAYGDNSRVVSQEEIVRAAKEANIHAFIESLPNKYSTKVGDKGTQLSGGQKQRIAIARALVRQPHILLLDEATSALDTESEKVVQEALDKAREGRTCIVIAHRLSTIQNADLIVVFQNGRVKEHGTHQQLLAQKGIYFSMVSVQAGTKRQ

The assay has as its target ATP-dependent translocase ABCB1 (Homo sapiens) (UniProt P08183). In words: ABCB1 efflux pump inhibitors, primary screen, cell-based, multiplex, flow cytometry, ABCG2 counter-screen (AID 1326).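 Note: 0% = vehicle and 100% = reference inhibitor; higher value means more JC-1 retained so stronger ABCB1 efflux block.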 The note with it: CCRF-Adr cells, JC-1 efflux, at 6.6 µM, stronger effect = higher value. For orientation: In flow cytometry, cells or beads pass a laser one at a time.
In general, inhibition refers to the change of the read-out against control, counted positive when it falls. Consider `CC/C(=N\NC(=O)c1ccccc1Cl)c1ccc(Br)s1`, for which the inhibition was 1.38%. Next, `Cc1c(CCO)sc[n+]1CC(=O)OC12CC3CC(CC(C3)C1)C2`: 0.29%. Then `CCC(C)(C)NC(=O)CN(C(=O)C(=O)Nc1ccc2c(c1)OCCO2)C(C)(C)CC`, with 2.48%. Next, `Cc1nnc(SCCCCSc2nnc(C)c(=O)[nH]2)[nH]c1=O`: 1.4%; `COc1cc(NC(=S)NCc2ccc(S(N)(=O)=O)cc2)cc(OC)c1`: -0.49%; `CN1CCN(/N=C/c2ccc(C#N)cc2)CC1`: 1.07%.

With `COc1ccc(/C=N/Nc2ncnc3sc4c(c23)CCCC4)cc1O`, the inhibition was -0.22%.

For `c1ccc2c(c1)OCCOCCOCCO2`, the inhibition is 0.51%. Then `CCCn1nc(NS(=O)(=O)c2ccccc2)c2cc3cc(C)ccc3nc21`, with 0.68%. Then `O=C(Cc1c[nH]c2ccccc12)N/N=C/c1cccc(F)c1`, with -0.1%.

Consider `CCOC(=O)C1=C(C)NC(=S)NC1c1cccs1` (stereo not given), for which the inhibition is -0.3%. Then `CC(=O)Nc1ccc(C(=O)CSc2nc3ccc(C)cc3[nH]2)cc1`, with -0.95%; and `Cc1ccccc1OCC(O)CN1CCN(c2ccccn2)CC1` (stereo not given), with 2.19%. Then `COc1cc(CNC2CCCC2)c(Br)cc1OCc1ccccc1`, with 0.98%; and `Nc1nc(CC(=O)CSc2ccc(Cl)cc2)nc(Nc2ccc(F)cc2)n1`, with 0.01%; and `CN(C)C(=O)N1CCNCC1`, with -0.13%. Then `CC(CNC(=O)c1ccc(N)cc1)NC(=O)c1ccc(N)cc1` (stereo not given), with -0.82%; and `COc1cc(C(=O)NCc2nnc(SCC(=O)Nc3nc4ccc(C)cc4s3)o2)cc(OC)c1OC`, with -2.31%. Regarding `CCOC(=O)NC(=O)CSc1nnc(SCCC(=O)O)s1`, the inhibition was 0.52%. As to `CC(=O)c1ccc(NC(=O)C(C)NCc2ccc(Cl)cc2)cc1` (stereo not given), the inhibition was 0.85%. Take `O=C(NCCc1ccccc1)C1CCC(Cn2c(=O)c3ccccc3n(Cc3cccnc3)c2=O)CC1` (stereo not given): the inhibition was 4.02%. Next, `Cc1ccc(CNC(=O)CCNS(=O)(=O)c2ccc(Br)s2)cc1`: -0.56%; `COc1cccc(OC)c1C(=O)OCC(=O)/C(C#N)=C(\C)N`: 0.08%. Turning to `CCOC(=O)C1(C)NC(c2ccco2)C2C(=O)N(c3ccccc3)C(=O)C21` (stereo not given), the inhibition is 0.47%. Next, `Cc1c(C(=O)NCCCc2ccccc2)cccc1[N+](=O)[O-]`: 0.92%; `CSc1ccc(/C=N/NC(=O)c2cccc(Cl)c2)cc1`: -0.32%. Next, `OC1CSc2nc3ccccc3n2C1` (stereo not given): -0.99%; `Cc1ccsc1C1C(C#N)=C(N)OC2=C1C(=O)CC(C)(C)C2` (stereo not given): 0.69%.

For the compound `CCC(=O)c1ccc(N2CCN(C(=O)c3cc([N+](=O)[O-])ccc3F)CC2)c(F)c1`, the inhibition was 2.09%.

Consider `CC1=C(C)CC(C(=O)NC(C)CCc2ccccc2)C(C(=O)O)C1` (stereo not given), for which the inhibition is 0.3%. Next, `COc1cccc(NC(=S)NC(=O)c2c(Cl)c(C)nn2C)c1`: -0.45%; `NS(=O)(=O)c1ccc(NC(=O)/C=C/c2ccccc2Cl)cc1`: 0.51%. Then `Cc1c(C(=O)c2cccc([N+](=O)[O-])c2)c2ccccn2c1CCC#N`, with 2.01%. Next, `C/C(=N\NC(=O)C(N)=O)c1ccc2c(c1)OCCO2`: 1.58%; `COc1ccc(-n2nnnc2SCC(=O)NCc2cccs2)cc1`: 2.4%. Take `COc1ccc(Cn2c(=O)cc(C)[nH]c2=S)cc1`: the inhibition was 1.2%.

Take `CCc1nnc(NC(=O)CSc2nnnn2-c2cccc(C(C)=O)c2)s1`: the inhibition was 0.21%. Then `NNc1nc2c(Cl)cccc2s1`, with -1.62%. Next, `O=C(CN(c1cccc(Cl)c1)S(=O)(=O)c1ccccc1)NN=C1CCCC1`: 0.27%; `COc1ccc(C2=NN(C(=O)CCC(=O)O)C(c3cccs3)C2)cc1OC` (stereo not given): 0.01%.

As to `Cc1ccc(OCC(O)CN2CCN(CC(O)COc3ccc(C)cc3Cl)CC2)c(Cl)c1` (stereo not given), the inhibition is 77.3% (active). `CCOc1cnc(C(=O)NNC(=O)c2ccccc2Br)o1`: the inhibition is -0.12%. Turning to `COc1cc2[nH]c(=O)n(Cc3ccc(C(=O)NC4CCN(Cc5ccccc5)CC4)cc3)c(=O)c2cc1OC`, the inhibition was 0%. Next, `O=C(O)CC(SCC(=O)Nc1ccc(Br)cc1)C(=O)O` (stereo not given): -0.05%.

Regarding `O=c1[nH]c2cccnc2n(CCNc2ncc(C(F)(F)F)cc2Cl)c1=O`, the inhibition was 0.11%. Next, `O=C(CN1CCCCCC1)NCCN1C(=O)S/C(=C\c2ccccc2Cl)C1=O`: 0.67%; `CC(=O)Cc1nsc(NC(=O)c2ccc(Cl)cc2Cl)n1`: -0.31%. Next, `Cc1sc2nc(COC(=O)C(NC(=O)c3ccc(Cl)cc3Cl)C(C)C)[nH]c(=O)c2c1C` (stereo not given): -0.58%. Next, `CC(C)(C)OC(=O)N1CCC(NC(=O)c2[nH]cnc2C(=O)N[C@@H](Cc2ccccc2)C(=O)OCc2ccccc2)CC1`: 15.7%; `C=CCn1c(SCCOc2ccc(OC)cc2)nnc1C(NC(=O)c1ccc(OC)cc1)C(C)C` (stereo not given): 48.2% (active); `COCC(C)n1c(C)cc(C(=O)COc2ccc(C)nc2[N+](=O)[O-])c1C` (stereo not given): 0%. Take `Cc1cccc2cc(CN(Cc3ccc4c(c3)OCO4)Cc3nnnn3C3CCCC3)c(=O)[nH]c12`: the inhibition was 7.85%. Next, `N#Cc1ccccc1NC(=O)c1cccc(COc2ccc(Cl)cc2Cl)c1`: -0.17%; `Cc1cccc2cc(CN(Cc3cccs3)C(c3nnnn3C3CCCC3)C(C)C)c(=O)[nH]c12` (stereo not given): 61.7% (active). With `COc1ccc(Cl)cc1NC(=O)C(C)N1CCc2ccccc21` (stereo not given), the inhibition is 0.39%. Consider `CC(C)CCN1CCN(C/C=C/c2ccco2)CC1CCO` (stereo not given), for which the inhibition was 0.24%. Then `O=C(Oc1c(-c2ccco2)oc2ccccc2c1=O)c1cccnc1`, with 1.71%.

As to `CC(C)CN1CCNC(=O)C1CC(=O)N(C)CC1CCOCC1` (stereo not given), the inhibition is 0.15%.

Take `COC(=O)c1ccc(C(NC(=O)OCc2ccccc2)/C(C)=C/[C@@H](C)C(=O)NCc2ccc(OC)c(OC)c2)cc1` (stereo not given in full): the inhibition was 9.15%. In the case of `N#Cc1cnn2cc(CCN3CCOCC3)c(-c3ccc(F)cc3)nc12`, the inhibition was 1.26%.

On to `COCCCNC(NC(=O)c1ccc(OC)cc1)C(Cl)(Cl)Cl` (stereo not given), for which the inhibition was 0.77%.

As to `COC(=O)CC1=NN(c2nc(C)cc(C)n2)C(=O)C1`, the inhibition is 3.04%. As for `COc1ccc(CCNC(=O)CSc2nc3[nH]ncc3c(=O)n2-c2cccc(C(F)(F)F)c2)cc1OC`, the inhibition was 0.5%. On to `COc1ccc2c(-c3ccccc3)cc(SCC(=O)N(C)C3CCS(=O)(=O)C3)nc2c1` (stereo not given), for which the inhibition was 1.15%. Then `COc1ccc(C(=O)COC(=O)c2nn(C)c(=O)c3ccccc23)c(OC)c1`, with 0.19%. Consider `CN(C)CCOc1ccc(Cl)cc1C(C)(C)C`, for which the inhibition was 0.53%. Next, `C/C(=N\Nc1ncc(Cl)cc1Cl)c1cccs1`: 0.7%; `CC[C@H](C)[C@@H](C(=O)N1CCNCC1)n1cc([C@@H](N)Cc2ccc(O)cc2)nn1`: 0.31%. Then `CCC(c1nnnn1C1CCCC1)N(Cc1cccs1)Cc1cc2cccc(C)c2[nH]c1=O` (stereo not given), with 6.67%.

For the compound `COCC(C)NCc1cc(Br)ccc1OC` (stereo not given), the inhibition is 0.42%. As for `COc1cc2[nH]c(=S)n(Cc3ccc(F)cc3)c(=O)c2cc1OC`, the inhibition was 0.4%. Regarding `O=C(c1ccc(N2CCOCC2)c([N+](=O)[O-])c1)N1CCN(S(=O)(=O)c2cccs2)CC1`, the inhibition is 0.44%.

For the compound `COc1ccc(Br)cc1/C=N/Nc1ccc(Cl)c(C(=O)O)c1`, the inhibition is -0.4%. With `COC(=O)c1nn(-c2cccc(Cl)c2)ccc1=O`, the inhibition was -0.18%. Regarding `Cc1c(CCOC(=O)c2cc([N+](=O)[O-])ccc2Cl)sc[n+]1CCCCS(=O)(=O)[O-]`, the inhibition was 1.17%. For `CC(=O)N(CN1C(=O)C2C3C=CC(C3)C2C1=O)c1cccc(Cl)c1` (stereo not given), the inhibition is 0.48%. Next, `Cc1ccccc1Nc1scc(-c2ccc(Br)cc2)[n+]1-c1ccccc1C`: -2.63%; `O=S(=O)(Cc1ccccc1)c1nc2ccccc2n1Cc1ccccn1`: 1.49%; `COc1cc(OC)c(C(=O)N2CCCC2)cc1OC`: 1.33%. Next, `C=CCn1c(SCC(=O)c2ccc(Br)cc2)nnc1C(C)NC(=O)Cc1ccc(OC)cc1` (stereo not given): 1.19%; `Cc1ccc(SCCC(=O)OCC(=O)Nc2ncc(Cl)cc2Cl)cc1`: 0.04%; `COc1ccc(-c2[nH]ncc2CN(Cc2nccn2C)C(C)C)cc1F`: 2.14%.

For `CN(C)c1nc(N)nc(Cn2nnc(-c3ccc(C(F)(F)F)cc3)n2)n1`, the inhibition was -0.39%. Then `Cc1ccc(C)c(NS(=O)(=O)c2ccc(OCC(=O)NCc3cccnc3)cc2)c1`, with -0.02%; and `CN(CCOc1ccccc1)Cc1nc2cc(Cl)ccc2c(=O)[nH]1`, with 0.26%. Then `Nc1nc(SCC(=O)NN(c2ccccc2)c2ccccc2)n[nH]1`, with 0.84%; and `S=c1[nH]nc(NCCc2ccccc2)s1`, with -0.12%; and `O=C(C1CC1)N1N=C2CCCCC2C1(O)C(F)(F)F` (stereo not given), with 0.21%. Next, `CSc1ccccc1NC(=O)Cc1ccc(Br)cc1`: 1.94%; `O=C(N/N=C/c1ccc([N+](=O)[O-])o1)c1cccc(S(=O)(=O)N2CCOCC2)c1`: 1.78%; `Cc1c(CCOC(=O)CC23CC4CC(CC(C)(C4)C2)C3)sc[n+]1Cc1ccc([N+](=O)[O-])cc1`: 53.8% (active). For `c1ccc(CN=C2Nc3ccccc3CS2)nc1`, the inhibition was 0.26%. Next, `COC(=O)c1ccc(COC(=O)c2cnccn2)cc1`: 0.17%; `Cc1ccc2c(c1)C1CN(C)CCC1N2C(=S)Nc1ccc(Cl)cc1Cl` (stereo not given): -0.2%.

For `Nc1ccc(Cl)c(S(=O)(=O)Nc2ccccc2Cl)c1`, the inhibition is 0.19%.

Turning to `CCCc1cc(=O)[nH]c(SCc2cc(=O)oc3c(C)c(C)ccc23)n1`, the inhibition is -1.22%.

In the case of `COc1ccc(S(=O)(=O)N(C)CC(=O)N2CCCC2)cc1Cl`, the inhibition is 1.26%. Next, `COc1cc(C(=S)NCc2ccccc2)cc(Br)c1O`: -0.65%; `COc1ccc(C2OCC3(CO2)SC(=O)NC3=O)cc1OC` (stereo not given): -0.28%; `Cc1nc(CN2CCN(C(=O)CCc3nnc(Cc4c[nH]c5ccccc45)o3)CC2)cs1`: -1.57%. Next, `C=C(C)c1cccc(C(C)(C)NC(=O)NCCN(CC)CC)c1`: 0.61%; `CCn1c(COc2c(C)cccc2C)nnc1SCc1nc2ccccc2c(=O)[nH]1`: 0.72%; `CCCCCc1nnc(NC(=O)c2ccc(=O)n(C)n2)s1`: 0.44%. Next, `Cc1ccccc1NC(=O)c1nn(-c2ccc(F)c(F)c2)ccc1=O`: 0.58%; `Cc1nc(CC(=O)NNS(=O)(=O)c2ccc(F)c(Cl)c2)cs1`: 1.15%; `CN(C)c1ccc(/C=N/NC(=O)C(O)c2ccc(Br)cc2)cc1` (stereo not given): 0.7%.

For `Cc1ccc(O)c(-c2cc(C(=O)Nc3c(C)n(C)n(-c4ccccc4)c3=O)[nH]n2)c1`, the inhibition was 0.33%. Next, `Cc1cc(C)cc(NC(=O)COC(=O)c2cc(C)oc2C)c1`: 1.39%; `COC(=O)c1cc(NC(=O)CN2CCN(C(C)=O)CC2)cc(C(=O)OC)c1`: 1.14%; `CCN1/C(=C\c2ccc3ccccc3[n+]2CC)Sc2cc(C)ccc21`: 19.6%.
